Reference: PubChem BioAssay
Results with a measured potency or affinity are listed apart. Inconclusive results are not listed. Activity calls are given as the source filed them. No rule for the calls is given here.

How the values were obtained:
[1] = IGROV1 ovarian cancer cell cytotoxicity, dose response, PAX8 inhibitor project, plate reader, dry powder samples (AID 743043); conditions: series mostly up to 50 µM;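 also: more negative means fewer viable cells or more cytotoxicity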
[2] = IOSE-T80 ovarian epithelial cell cytotoxicity, dose response, cytotoxicity control for PAX8 inhibitor project, plate reader, dry powder samples (AID 743045); conditions: IOSE-T80 ovarian epithelial cells; series mostly up to 50 µM;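 also: more negative values mean more cell killing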

## O=C(N1CCCCC1)[C@@]1(CCS(=O)(=O)c2ccccc2)N=C(c2ccc(OCCCO)cc2)O[C@H]1c1ccccc1
[1]
  outcome: inactive
[2]
  outcome: inactive
